Test [1] can be described thus: qHTS of pediatric cancer cell lines to identify multiple opportunities for drug repurposing: Confirmatory screen for Rh41 cells (AID 1347123).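 Also: 48 h compound exposure; nearly all actives have a fitted effect of over 60% in size.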 Also: potency is read from the fitted curve at half-maximal effect. In outline:
(§1)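 Cells (500-1,000/well) rested 5 h, then received compounds for 48 h; metabolically active cells were measured by CellTiter-Glo luminescence. Final concentrations spanned up to 46 µM (MIPE, 11-point) or 0.59 nM-46 µM (NPC, 8-point) in primary screens, 11-point in follow-ups.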
(In general: qHTS replaces the single test concentration by a dilution series.)

A short description of test [2]: qHTS of pediatric cancer cell lines to identify multiple opportunities for drug repurposing: Confirmatory screen for Rh18 cells (AID 1347125). Also: nearly all actives have a fitted effect of over 55% in size. Also: potency is read from the fitted curve at half-maximal effect. In outline:
as §1

Test [3] can be described thus: qHTS of pediatric cancer cell lines to identify multiple opportunities for drug repurposing: Confirmatory screen for Rh30 cells (AID 1347126). Also: nearly all actives have a fitted effect of over 55% in size. Also: potency is read from the fitted curve at half-maximal effect. A digest of the protocol: as §1
Test [4] can be described thus: qHTS of pediatric cancer cell lines to identify multiple opportunities for drug repurposing: Confirmatory screen for Saos-2 cells (AID 1347127). Also: nearly all actives have a fitted effect of over 60% in size. Also: potency is read from the fitted curve at half-maximal effect. In outline: as §1
A short description of test [5]: qHTS of pediatric cancer cell lines to identify multiple opportunities for drug repurposing: Confirmatory screen for OHS-50 cells (AID 1347128).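 Also: compound exposure lasted 48 h at 37 degrees C; nearly all actives have a fitted effect of over 55% in size.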 Also: potency is read from the fitted curve at half-maximal effect. A digest of the protocol:
as §1

The test system of test [6] is Zika virus NS2B-NS3 protease (unlinked). The experiment in a line: Optimization of GU AMC qHTS for Zika virus inhibitors: Unlinked NS2B-NS3 protease assay (AID 1347151). Also: nearly all actives have a fitted effect of over 80% in size. Also: potency is read from the fitted curve at half-maximal effect. In outline:
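Noncovalent complex of NS2B hydrophilic domain and NS3 protease domain, 25 nM final, in 10 mM Tris-HCl pH 8.0, 0.01% Tween 20. AMC fluorescence change over 15 min at room temperature was fitted to a 4-parameter Hill equation.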

Test [7] has as its system Zika virus NS2B-NS3 protease. The experiment in a line: Primary screen GU AMC qHTS for Zika virus inhibitors (AID 1347154). Also: nearly all actives have a fitted effect of over 70% in size. A digest of the protocol: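 Fluorogenic AMC-substrate cleavage by noncovalent NS2B-NS3 protease complex (25 nM, pH 8.0 Tris buffer with Tween 20) followed for 15 minutes at room temperature (~20% conversion). Percent inhibition from ex340/em450 signal change, fitted by 4-parameter Hill equation.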

Test [8] in a line: qHTS of pediatric cancer cell lines to identify multiple opportunities for drug repurposing: Confirmatory screen for RD cells (AID 1347124).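 Also: cells exposed to compound for 48 h before viability readout; nearly all actives have a fitted effect of over 65% in size.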 Also: potency is read from the fitted curve at half-maximal effect. In outline: as §1
A short description of test [9]: qHTS of pediatric cancer cell lines to identify multiple opportunities for drug repurposing: Confirmatory screen for SK-N-SH cells (AID 1347129).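 Also: cells exposed to compound for 48 h before viability read; nearly all actives have a fitted effect of over 60% in size.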 Also: potency is read from the fitted curve at half-maximal effect. In outline:
as §1

The target in test [10] is Furin (Homo sapiens) (UniProt P09958). The experiment in a line: Furin counterscreen qHTS for Zika virus inhibitors (AID 1347149). Also: potency is read from the fitted curve at half-maximal effect; nearly all actives have a fitted effect of over 70% in size. A digest of the protocol: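 Fluorogenic cleavage of BOC-RVRR-AMC (2 microM final, Km ~15 µM) was monitored (ex 340, em 450 nm) at 37C after 15 min RT preincubation of 5 nM furin with compounds in HEPES pH 7.0 buffer with CaCl2 and Triton X-100. Percent inhibition was fitted to a 4-parameter Hill curve.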
On the technique in general: A counterscreen serves to expose hits that act by an unwanted route or on another target.

Test [11] relates to Zika virus NS2B-NS3 protease (unlinked complex). The experiment in a line: Confirmatory screen GU AMC qHTS for Zika virus inhibitors (AID 1347153). Also: nearly all actives have a fitted effect of over 70% in size. A digest of the protocol:
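Compounds were preincubated 15 min at room temperature with 25 nM noncovalent NS2B-NS3 protease at pH 8.0; AMC substrate added at 10 microM and 15-min fluorescence gain (340/450 nm) converted to percent inhibition, fitted 4-parameter.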

The target of test [12] is N-terminal Xaa-Pro-Lys N-methyltransferase 1 (Homo sapiens) (UniProt Q9BV86). The experiment in a line: qHTS Assay for Inhibitors of N-terminal methyltransferase 1 (NTMT1): LOPAC validation of the NTMT1 SAHH-coupled ThioGlo3 Assay (AID 1347143).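 Also: SAH from peptide methylation measured as thiol fluorescence via SAHH coupling and ThioGlo3; nearly all actives have a fitted effect of over 70% in size.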 Also: potency is read from the fitted curve at half-maximal effect. A digest of the protocol: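 Inhibition of NTMT1 methylation of peptide SPKRIA is followed by converting SAH with SAHH and labelling the released thiol with ThioGlo3. Plates are read at 340/450nm before and 30 min after reagent addition, both at room temperature.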

The nature of test [13]: Confirmatory screen NINDS Rhodamine qHTS for Zika virus inhibitors (AID 1347161).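 Also: purified Zika NS2B-NS3 protease with linked NS2B cofactor domain and Rhodamine110 peptide substrate; series mostly up to about 110 µM; nearly all actives have a fitted effect of over 60% in size.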 A digest of the protocol:
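Purified NS2B-NS3 protease with the NS2B hydrophilic domain joined by a flexible linker (25 nM) in 10 mM Tris-HCl pH 8.0, 0.01% Tween 20, preincubated 15 min at RT with compound; Rhodamine110 peptide substrate 1.5 µM; fluorescence change over 15 min; 4-parameter Hill fit.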

Test [14] concerns Zika virus NS2B-NS3 protease (linked construct). As to the kind of experiment: Confirmatory screen NINDS AMC qHTS for Zika virus inhibitors (AID 1347152). In outline:
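Purified NS2B-NS3 protease with NS2B hydrophilic domain linked to NS3 protease domain by flexible linker, 1 nM final in 10 mM Tris-HCl pH 8.0, 0.01% Tween 20. Compounds preincubated 15 min, room temperature; Bz-Nle-KRR-AMC 10 microM (Km 18.3 µM); 15-min fluorescence change, 4-parameter Hill fit.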

Test [15] deals with Zika virus NS2B-NS3 protease (unlinked complex). As to the kind of experiment: Primary screen GU Rhodamine qHTS for Zika virus inhibitors: Unlinked NS2B-NS3 protease assay (AID 1347159). Also: nearly all actives have a fitted effect of over 60% in size. A digest of the protocol: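 Percent inhibition derives from the 15-min fluorescence change (ex 480, em 540 nm), normalized to no-enzyme and no-inhibitor wells. Reactions contained 25 nM NS2B-NS3 complex and 1.5 microM substrate in 10 mM Tris-HCl pH 8.0.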

Test [16] concerns Zika virus NS2B-NS3 protease (linked construct). As to the kind of experiment: Primary screen NINDS Rhodamine qHTS for Zika virus inhibitors (AID 1347160). Also: nearly all actives have a fitted effect of over 55% in size. The following applies: outcome: dose series up to 57.1 µM unless noted. A digest of the protocol: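 In 10 mM Tris-HCl pH 8.0 containing 0.01% Tween 20, linked NS2B-NS3 protease (25 nM final) is exposed to test compounds for 15 min. Cleavage of 1.5 microM Rhodamine110 substrate is tracked by fluorescence over 15 min.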

For test [17] the test system is unchanged. The experiment in a line: 384 well plate NINDS Rhodamine confirmatory qHTS for Zika virus inhibitors (AID 1347164).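 Also: fluorescence from protease cleavage of Ac-LKRR-rhodamine 110 substrate; potency is read from the fitted curve at half-maximal effect; nearly all actives have a fitted effect of over 65% in size.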 In outline:
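Linked protease at a final 5 nM, 30 nM or 60 nM was preincubated ~15 min with compounds, then given 10 microM Ac-LKRR-Rhodamine 110. Fluorescence (ex 485/em 538 nm) after 25 min in the dark at room temperature.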

This note sets out measurements from PubChem BioAssay (NCATS).

Records with an inconclusive call do not appear. Active and inactive are the calls of the source. Calls follow the shape of the dose curve; as a rule, active = well fitted curve in the direction sought with a large enough effect; inconclusive = small, poorly fitted or top-dose-only effect, or another doubt; inactive = no such curve, though single readings can be large; an effect the other way counts as inactive or inconclusive.

Chain of N-terminal Xaa-Pro-Lys N-methyltransferase 1 (Homo sapiens) (Q9BV86 whole entry, looked up): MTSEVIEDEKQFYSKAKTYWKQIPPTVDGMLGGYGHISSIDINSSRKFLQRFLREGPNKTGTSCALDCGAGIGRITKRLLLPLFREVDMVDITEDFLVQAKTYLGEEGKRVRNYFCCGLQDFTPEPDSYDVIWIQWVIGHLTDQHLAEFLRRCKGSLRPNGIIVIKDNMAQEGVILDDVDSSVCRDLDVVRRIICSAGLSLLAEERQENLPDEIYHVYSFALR
Chain of Furin (Homo sapiens) (P09958 whole entry, looked up): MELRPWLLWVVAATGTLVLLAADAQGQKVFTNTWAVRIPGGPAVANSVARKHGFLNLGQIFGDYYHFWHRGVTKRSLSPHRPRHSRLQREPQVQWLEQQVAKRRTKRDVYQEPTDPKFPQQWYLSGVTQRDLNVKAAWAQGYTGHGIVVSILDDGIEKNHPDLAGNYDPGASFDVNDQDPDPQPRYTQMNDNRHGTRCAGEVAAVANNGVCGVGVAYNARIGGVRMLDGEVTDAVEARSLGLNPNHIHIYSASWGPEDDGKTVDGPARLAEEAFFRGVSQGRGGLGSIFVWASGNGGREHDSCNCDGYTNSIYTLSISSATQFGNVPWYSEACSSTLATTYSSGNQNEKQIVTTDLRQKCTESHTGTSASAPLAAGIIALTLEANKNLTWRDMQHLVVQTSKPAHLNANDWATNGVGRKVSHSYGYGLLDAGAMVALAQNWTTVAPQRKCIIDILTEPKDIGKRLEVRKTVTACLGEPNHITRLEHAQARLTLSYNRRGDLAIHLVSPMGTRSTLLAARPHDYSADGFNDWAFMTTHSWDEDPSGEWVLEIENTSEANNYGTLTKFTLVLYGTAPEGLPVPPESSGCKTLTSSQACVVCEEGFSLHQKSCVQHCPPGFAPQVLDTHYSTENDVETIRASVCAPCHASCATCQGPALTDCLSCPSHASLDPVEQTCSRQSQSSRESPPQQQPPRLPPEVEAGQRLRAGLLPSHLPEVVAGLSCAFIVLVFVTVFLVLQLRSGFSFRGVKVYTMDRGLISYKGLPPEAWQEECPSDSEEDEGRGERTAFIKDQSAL

As to `CS(=O)(=O)Nc1ccc([N+](=O)[O-])cc1Oc1ccccc1`, the Potency in test [1] is 18.5 µM (active). Besides, the Potency result in [2], in test [3], in [4], in [5], in test [6] and in test [7] was “inactive” throughout.

Turning to `CC(CCc1ccc(O)cc1)NCCc1ccc(O)c(O)c1` (configuration not stated), the Potency result in [1], in test [8], in test [2], in test [3], in test [9] and in test [6] was “inactive” in each case. Further, the Potency entry in test [7] is “inactive”.

As for `O=C1c2c(O)ccc(O)c2C(=O)c2c(NCCNCCO)ccc(NCCNCCO)c21`, the Potency in test [1] was 0.465 µM (active); in test [8], 2.61 µM (active); in [2] it was 2.61 µM (active); in test [3] it was 4.14 µM (active); in [4] it was 0.737 µM (active); in test [5] it was 2.33 µM (active). In test [9], the Potency was 0.526 µM (active). For the same molecule, the Potency result in test [6] and in test [7] was “inactive” in each case.

On to `CN(Cc1cnc2nc(N)nc(N)c2n1)c1ccc(C(=O)N[C@@H](CCC(=O)O)C(=O)O)cc1`, for which the Potency in [8] is 0.0827 µM (active); in test [5] it was 0.0131 µM (active); in test [10], 19.1 µM (active); in test [6], 21.2 µM (active). For the same molecule, the Potency entry in [2], in test [3], in [9] and in test [11] was “inactive” throughout.

As to `CC(C)NCC(O)COc1ccc(CCOCC2CC2)cc1` (configuration not stated), the Potency result in test [12], in [6] and in [7] was “inactive” throughout.

In the case of `Cc1ccccc1N1C(=O)c2cc(S(N)(=O)=O)c(Cl)cc2NC1C` (configuration not stated), the Potency in [12] is 79.4 µM (active); in test [10], 27 µM (active). The Potency result in test [13] was “inactive”.

`CC(COc1ccccc1)N(CCCl)Cc1ccccc1` (configuration not stated): the Potency in test [1] is 13.1 µM (active); in [2] it was 18.5 µM (active); in [3], 16.5 µM (active); in [4], 14.7 µM (active). In test [7], the Potency entry was “inactive”.

Regarding `COc1cc2c(c(OC)c1OC)-c1ccc(OC)c(=O)cc1[C@@H](NC(C)=O)CC2`, the Potency was 0.0708 µM (active) in [8] and 0.0447 µM (active) in [4]. The Potency result in [2], in [9], in [6] and in test [7] was “inactive” in each case.

As to `NC(CO)C(=O)NNCc1ccc(O)c(O)c1O` (configuration not stated), the Potency in [12] is 8.91 µM (active). Moreover, the Potency result in test [6] and in [7] was “inactive” in each case.

As to `CC(C)(Oc1ccc(C2CC2(Cl)Cl)cc1)C(=O)O` (configuration not stated), the Potency result in test [12], in test [6] and in test [7] was “inactive” throughout.

As to `O=C1Cc2cc(CCN3CCN(c4nsc5ccccc45)CC3)c(Cl)cc2N1`, the Potency was 44.7 µM (active) in [12]; 24.1 µM (active) in test [10]; 26.7 µM (active) in test [6]; 34.1 µM (active) in test [14]; 2.82 µM (active) in [17]. Also, the Potency entry in test [7], in test [15] and in [13] was “inactive” in each case. In addition, the outcome in test [16] was inactive.

`NC12CC3CC(CC(C3)C1)C2`: the Potency result in [1], in test [8], in [2], in [3], in [4] and in test [5] was “inactive” each time. The Potency entry in test [9], in [6] and in [7] was “inactive” each time.
